The list is not random: actives were taken first. Their share in the collection is about 19%.
CHX counter – affects cycloheximide protein synthesis inhibition readout, counter-screen; cell reporter, cycloheximide protein synthesis inhibition counterscreen; max response, %; 300,000 tested, 12% active; AID 2314; in the data active means max response mostly above about 13%, no sharp cut-off; inactive means mostly below about 14%; further: read at 38.3 µM for the half of the compounds with a filed dose; 0% is about no effect
SARS PLP yeast – blocks SARS-CoV papain-like protease in a yeast assay. S. cerevisiae expressing SARS-CoV PLpro, growth rescue. Potency, µM (titrated, usually from 32.9 µM), for the others: at the highest dose activity, positive = growth rescue, most hits filed as activators. 330,000 tested, 0.19% active. AID 485353; calls by dose curve; further: potency means the concentration at half of the fitted maximal effect; 0% is about no effect; nearly all actives have a fitted effect of over 55% in size
Pf growth 48h – P. falciparum growth inhibition at 48 hours (one generation); P. falciparum luciferase growth in erythrocytes, 48 h; Potency, µM (top dose mostly 28.7 µM), without a hit: at the top dose activity change, negative = inhibition, most hits filed as inhibitors; 310,000 tested, 5.9% active; AID 504832; further: potency means the concentration at half of the fitted maximal effect; on the % scale 0 is the no-effect control and ±100 the full control effect
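Erythrocytes infected with P. falciparum carrying an integrated firefly luciferase reporter (2% hematocrit, 0.1% parasitemia final) were exposed to compounds in RPMI 1640 with 0.5% Albumax at 37 C, 5% CO2. Growth inhibition was scored as reduced luminescence.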
AMA1 RON2 block – AMA1-RON2 (P. falciparum) interaction inhibition | 360,000 tested, 0.2% active | Potency, µM (series often up to 58.2 µM), without a hit: at the highest dose activity change, negative = inhibition, usual class: inhibitors | AID 720542 | AlphaScreen AMA1-biotinylated RON2 peptide binding;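 further: potency means the concentration at half of the fitted maximal effect; 0% = vehicle wells and -100% = peptide control; nearly all actives have a fitted effect of over 45% in size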
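AMA1 (3D7) with his tag at 25 nM final met compounds first, then biotinylated RON2 peptide at 25 nM; detection used donor plus acceptor beads, 10 µg/mL apiece, read by AlphaScreen after 30 min at room temperature.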
Pf growth 96h – P. falciparum growth inhibition at 96 hour, primary screen for plastid delayed-death inhibitors | P. falciparum luciferase reporter growth, 96 h | Potency, µM (doses to about 28.7 µM), without a hit: at the highest dose activity change, negative = inhibition, actives largely listed as inhibitors | 320,000 tested, 6.9% active; further: potency means the concentration at half of the fitted maximal effect; on the % scale 0 is the no-effect control and ±100 the full control effect
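Cell-based qHTS: luciferase-tagged P. falciparum in erythrocytes (2% hematocrit, 0.05% parasitemia final) incubated with compounds for 96 hours, 37 C, 5% CO2; luciferase detection reagent then added and luminescence measured.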
Shiga inhibitor – blocks Shiga toxin action in Vero cells. Vero cells, Shiga toxin protein synthesis inhibition reporter. inhibition, % at 38.7 µM. AID 2315. 290,000 tested, 9.2% active; in the data active means inhibition mostly above about 28%, no sharp cut-off; inactive means mostly below about 43%; further: 0% is about no effect
* = called active by the depositor; i = inactive; ? = inconclusive; · = no result given; [ ] = another dose, or the depositor's remark. Unless noted, the call rests on the fitted dose curve; in most records, active means well fitted curve in the direction sought with a large enough effect; inconclusive means small, poorly fitted or top-dose-only effect, or another doubt; inactive means no such curve, though single readings can be large; an effect the other way counts as inactive or inconclusive.

SMILES | CHX counter | SARS PLP yeast | Pf growth 48h | AMA1 RON2 block | Pf growth 96h | Shiga inhibitor
Cc1[nH]c2ccccc2c1C(=O)/C=C\c1ccccc1Cl | 35.9* | 4.4% | 52.7% | -29.1% | -26.8% | 24.0*
CC(=O)c1cc2c(cc1NC(=O)c1ccc(C)cc1)OCO2 | -3.0 | -15.5% | 6.6% | · | 57.4% | 20.8
CCOC(=O)c1cc2sc(C)cc2n1CC(=O)Nc1ccc2c(c1)OCCO2 | 11.9* | -2.6% | -9.3% | 10.2% | 0.738µM* | 26.5
COc1ccc(Oc2cc(Cl)nc(N)n2)cc1 | 12.4 | 0.1% | 19.2% | -1.4% | -11.9% | 12.2
Cc1ccc(CN2CCN(Cc3ccc4cc(F)ccc4n3)CC2CCO)o1 (stereo not given) | -0.4 | 1.0% | 18.1% | 1.0% | ? | 39.5
COc1cccc(CNc2ccc([N+](=O)[O-])cc2C)c1 | 1.8 | -1.2% | ? | ? | 16.6% | -2.0
CCCCCCCCCCn1ccc(=N)cc1 | -0.2 | -3.8% | 0.208µM* | 9.7% | ? | -19.2
CCOc1ccc(C(=O)NCC2CCCO2)cc1 (stereo not given) | 38.1* | 1.4% | 71.2% | 1.6% | · | 116.5*
O=C(Nc1ccccc1C(F)(F)F)c1cccnc1 | -2.0 | -6.7% | 19.2% | 20.8% | 10.3% | -7.4
c1ccc(CCn2nnnc2CN2CCC(n3nnc4ccccc43)CC2)cc1 | -3.1 | -6.0% | ? | -8.8% | 79.1% | -4.4
CC(C)CNS(=O)(=O)c1ccc(Br)cc1N1CCC[C@@H]1CO | · | -0.6% | · | 0.7% | · | ·
O=C(NCC1CCCO1)c1ccc(C(=O)NCC2CCCO2)cc1 (stereo not given) | -1.7 | 0.3% | 42.6% | -2.7% | 0.465µM* | -1.1
CCOC(=O)c1c(C)c(C(=O)NCCOC)c(C)n1CC | 6.3 | 2.5% | 5.9% | 0.5% | 90.2% | -9.4
C=CCNC(=O)CN1CCC(n2c(C)nc3cc(C(F)(F)F)ccc32)CC1 | -1.1 | 3.7% | · | -0.1% | 49.0% | 9.2
CC1=CC(C)(C)N(S(=O)(=O)c2ccc(C)cc2)c2ccccc21 | -6.9 | -25.0% | · | -1.1% | 10.4µM* | -14.3
CC1CC1c1ccc(/C=C(\C#N)C(=O)Nc2cccc(Cl)c2Cl)o1 (stereo not given) | 6.5 | -8.9% | 24.2% | -4.3% | ? | 3.3
COc1ccccc1CNC(=O)C[n+]1ccccc1 | -4.9 | -1.0% | 2.6% | 11.0% | · | -19.4
CCCOC(=O)c1ccc(NC(=O)c2ccoc2C)cc1 | 40.5* | -31.6% | 180.0% | 3.6% | -6.1% | 88.2*
O=c1[nH]c(/C=C/c2ccc(Cl)cc2Cl)c([N+](=O)[O-])c(=O)[nH]1 | -2.4 | 8.0% | 195.0% | -0.9% | 497.3% | -21.9
COc1ccc(-c2ccc(CCC(=O)O)o2)cc1 | 25.5* | -3.1% | 26.8% | -5.2% | ? | 41.0*
COC(=O)[C@H](CC(C)C)N(Cc1ccccc1)S(=O)(=O)N(Cc1ccc(OC)cc1)[C@@H](CC(C)C)C(=O)OC | · | -5.1% | · | -20.6% | · | ·
CCOC(=O)[C@@H](C)NS(=O)(=O)N(Cc1ccccc1)[C@H](C(=O)OC)C(C)C | · | 2.7% | -23.0% | -2.8% | 17.8% | ·
Cn1cnc(S(=O)(=O)N2CCN(c3cccc(C(F)(F)F)c3)CC2)c1 | -4.0 | 13.0% | 6.6% | -9.2% | 23.3% | -5.3
CC(C)(C)NCC(O)c1cc(Cl)c(N)c(C(F)(F)F)c1 (stereo not given) | · | · | 13.5µM* | · | 8.49µM* | ·
CCN1CCc2nc(NC(=O)c3ccccc3)sc2C1 | 9.9 | · | 157.0% | 9.3% | 195.8% | 25.9
SMILES | CHX counter | SARS PLP yeast | Pf growth 48h | AMA1 RON2 block | Pf growth 96h | Shiga inhibitor
CC(C)Nc1nc(NCCO)nc2ccccc12 | · | · | · | -5.5% | · | ·
O=C1c2ccc([N+](=O)[O-])cc2NC(c2ccco2)N1/N=C/c1ccco1 (stereo not given) | 14.7* | -6.1% | 33.1% | -0.5% | ? | 31.1*
CCOc1ccc(NC(=O)CCc2c(C)nn(-c3ccc(N4CCCCC4)nn3)c2C)cc1 | 27.2* | -6.0% | 26.9% | -13.2% | 30.1% | 44.9*
COc1cccc(Oc2cc(Cl)nc(N)n2)c1 | 15.7* | -1.6% | 1.4% | -4.3% | 9.8% | 20.5*
COC(=O)[C@]12CCCCC=C1N(Cc1ccc(Cl)cc1Cl)C(=O)[C@H](CC(=O)NCCCCc1ccccc1)C2 | · | · | · | -5.8% | · | ·
COc1ccc(C2=NN(CN3C(=O)C(=O)c4ccccc43)C(c3ccc(C)cc3)C2)cc1 (stereo not given) | 24.8* | -13.1% | · | -4.9% | ? | 77.7*
O=c1cccc2n1Cc1cc3ccccc3nc1-2 | 39.2* | -8.6% | 180.8% | 9.1% | 188.5% | 38.2*
CCc1ccc(NC(=O)CCc2c(C)nn(-c3ccc(N4CCCCC4)nn3)c2C)cc1 | 49.1* | -31.4% | 11.4% | -11.1% | 55.5% | 80.8*
Cc1n(CC(O)COCc2ccccc2)c2ccccc2[n+]1C (stereo not given) | -2.9 | -4.4% | 9.28µM* | -0.5% | 3.29µM* | -10.7
CCOC(=O)c1cccc(NC(=O)CS(=O)(=O)Cc2nc(-c3cccc(OC)c3)oc2C)c1 | -2.2 | -5.8% | -21.4% | 10.3% | 0.0% | -3.9
Cc1cc(NC(=O)COc2ccccc2C(N)=O)no1 | · | -1.9% | · | -3.6% | · | ·
COCCNC(=O)C/C(C)=N/NC(=O)C(=O)NC1CCCCC1 | 2.4 | 0.1% | 14.4% | 32.2% | 55.2% | -5.5
CCCCCCN1Cc2ccccc2C1 | 7.2 | -0.6% | 33.7% | -2.1% | 8.3% | -2.5
NC1=NC[C@H](Cc2ccc(O)cc2)N1CCCCC1CCCCC1 | -6.9 | -3.4% | 2.08µM* | -3.9% | 2.08µM* | 1.6
Clc1ccc2nc(C3CCN(Cc4nnnn4C4CCCCC4)CC3)[nH]c2c1 | 1.1 | -0.8% | 11.7µM* | -2.0% | -23.0% | 10.0
COc1cccc(C2=Nn3c(nnc3-c3ccc(OC)c(OC)c3)SC2)c1 | 3.0 | · | · | · | · | 6.7
NC(=O)c1ccc(C2SCC(=O)N2Cc2ccccc2)cc1 (stereo not given) | -2.9 | 1.6% | 2.3% | -0.6% | ? | 11.9
Cc1nn(-c2ccc(N3CCCCC3)nn2)c(C)c1CCC(=O)Nc1ccc(F)cc1 | 33.7* | 0.3% | 16.4% | -11.6% | ? | 55.4*
CCOC(=O)Cn1c(=O)oc2cc(S(=O)(=O)N(C)c3cccc(C)c3)ccc21 | -0.5 | -1.5% | 1.2% | -1.8% | -1.9% | -13.9
N#C/C(=C\c1ccc(N2CCCCC2)o1)C(N)=O | 16.9* | -0.2% | 85.1% | -0.5% | -6.8% | 20.0
Cc1cc(NC(=O)COc2cccc(C)c2C)no1 | 27.6* | -4.1% | 65.3% | 2.9% | 1.7% | 59.7*
CCCCCCCCCC[N+](C)(C)CC/C=C1/c2ccccc2Sc2ccc(Cl)cc21 | -0.6 | -1.8% | · | -15.5% | 3.7µM* | 21.2

Assay outcomes (PubChem)
